# Bioassay records from PubChem.
# Shown are actives, neighbours in structure and some others; about 7.8% of the full set was active somewhere.
# HCV inhibitor – blocks hepatitis C virus. 340,000 tested, 3.4% active. Huh7.5.1 HCVcc-Cre infection, luciferase reporter, 44 h. Potency, µM (highest dose often 41.8 µM), for inactives: top-dose activity change, negative = inhibition, usual class: inhibitors; active means well fitted inhibition curve with a large enough effect; inconclusive means small, poorly fitted or top-dose-only effect, or another doubt; inactive means no such curve, though single readings can be large or run the other way; further: potency means the concentration at half of the fitted maximal effect
#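 Infectious HCVcc-Cre (~0.5 moi) was added to cells just after compound, with cells seeded 4 h earlier at 1,000 per well. Luciferase activity after 44 h culture reported infection; substrate was incubated 15 min at room temperature before reading.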
# HCMV antiviral – human cytomegalovirus inhibition; activity change, negative = inhibition, % at 57.5 µM; HFF cells, HCMV-luciferase reporter, 72 h; hits give low values; 410,000 tested, 4.5% active; in the data active means activity change below about -60%; inconclusive means no clear call, values can overlap the other calls; inactive means above about -39%
#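 Compounds were evaluated in HFFs infected with an HCMV luciferase reporter virus (MOI 1 PFU/cell). Luciferase in lysates collected 72 h post infection served as the replication measure.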
# Vaccinia Venus – inhibitors of vaccinia virus (Venus reporter); Potency, µM (series often up to 36.5 µM), for the others: at the top dose activity change, negative = inhibition, usual class: inhibitors; Vaccinia virus Venus reporter expression, fluorescence; 330,000 tested, 0.46% active; calls by dose curve; tested in A549 cells; further: potency means the concentration at half of the fitted maximal effect; nearly all actives have a fitted effect of over 30% in size
# VACV mCherry inh – inhibitors of vaccinia virus infection (mCherry reporter signal); Vaccinia virus mCherry reporter infection, fluorescence; Potency, µM (series often up to 36.5 µM), without a hit: at the highest dose activity change, negative = inhibition, actives largely listed as inhibitors; 310,000 tested, 0.63% active; AID 720579; calls by dose curve; tested in A549 cells; further: potency means the concentration at half of the fitted maximal effect; nearly all actives have a fitted effect of over 35% in size
# LASV entry inh – Lassa virus entry inhibition; 300,000 tested, 1.2% active; Potency, µM (doses to about 37.9 µM), without a hit: at the highest dose activity change, negative = inhibition, hits mostly inhibitors; Lassa virus pseudotype entry inhibition, cell reporter; AID 540256; calls by dose curve; tested in HEK293 cells; further: potency means the concentration at half of the fitted maximal effect; nearly all actives have a fitted effect of over 50% in size
# Marburg entry inh – inhibitors of Marburg virus binding or cell entry. Marburg virus pseudotyped entry inhibition, cell reporter. Potency, µM (series often up to 37.8 µM), without a hit: at the top dose activity change, negative = inhibition, hits mostly inhibitors. 300,000 tested, 1.8% active. AID 540276; calls by dose curve; tested in HEK293 cells; further: potency means the concentration at half of the fitted maximal effect
# Numbers without * were called inactive; i = inactive; ? = inconclusive; . = not tested or not shown; ! = a repeat was not active; [ ] = another dose, or the depositor's remark. On the % scale 0 is the no-effect control and ±100 the full control effect.
SMILES,HCV inhibitor,HCMV antiviral,Vaccinia Venus,VACV mCherry inh,LASV entry inh,Marburg entry inh
CCN(c1ccccc1)S(=O)(=O)c1c(-c2ccc(C)cc2)csc1C(=O)OC,.,-67*,-6%,-6%,?,.
COc1ccc(C(=O)CC2(O)C(=O)N(Cc3ccccc3)c3ccc(Br)cc32)cc1 (stereo not given),.,9,-13%,-21%,-20%[46.1 µM],-27%[46.1 µM]
COc1cc(/C=N/NC(=O)C(Cc2c[nH]c3ccccc23)NC(=O)OCc2ccccc2)cc([N+](=O)[O-])c1O (stereo not given),-5%,-3,-16%,0%,6.3µM*,-1%
CC(C)(C)c1ccc(OCC(O)CN2CCc3ccccc3C2)cc1 (stereo not given),?,-63*,.,.,.,.
Cc1cc(=O)n2nc(N(C)CC(=O)NCc3cccc(Br)c3)sc2n1,.,11,0%,-5%,-1%[46.1 µM],17%[46.1 µM]
C/C=C/[C@@H]1[C@@H](S(=O)(=O)c2ccccc2)CC(=O)N1Cc1ccccc1,.,-7,.,.,.,.
O=C(C1CC1)N1CCc2cc(Br)cc(S(=O)(=O)Nc3ccc(F)c(F)c3)c21,.,-37,-12%,-14%,?,?
COc1cc(/C=C/C(=O)c2ccc(F)cc2)cc(OC)c1OC,?,-112*,-9%,0%,?,?
CC(=O)OCC1=C(C(=O)O)N2C(=O)[C@@H](NC(=O)Cc3ccccc3)[C@H]2SC1,16%,-19,3%,28%,.,.
CCN1C(=O)C(CC(=O)Nc2ccc(Br)cc2)N(CCCc2ccccc2)C1=S (stereo not given),?,?,?,.,13µM*,?
c1ccc(-c2cc3ccccc3nc2N2CCCC2)cc1,?,-61*,-13%,.,3%,-1%
Cc1ccc(Nc2nc3ccccc3c3nncn23)cc1C,.,?,-11%,-21%,?,?
CC1CC1C(=O)Nc1nc(-c2ccc(Cl)s2)cs1 (stereo not given),?,-9,-24%,?,.,-44%[46.1 µM]
CCOC(=O)c1c(NC(=O)COc2ccc(Cl)cc2C)sc(C(C)=O)c1C,.,8,0%,6%,-10%[46.1 µM],.
Cc1cc(C)n2nc(C(=O)OCC(=O)NC(=O)c3ccccc3)nc2n1,3%,-5,-5%,-14%,-10%,0%[46.1 µM]
CC(C)NC(=O)c1ccccc1NC(=O)Cc1ccc([N+](=O)[O-])cc1,8%,22,-11%,i,14%,-16%
CCN(C(=O)c1cccs1)c1nc(-c2ccc(OC)cc2)cs1,?,0,-5%,?,9%[46.1 µM],?
Cc1ccc(CNCC(O)(c2ccccc2)c2ccc(Cl)cc2)cc1 (stereo not given),?,0,-22%,-5%,-15%[46.1 µM],10µM*
CCN(c1ccccc1)S(=O)(=O)c1ccc(OC)c(NC(=O)CNCCc2ccccc2)c1,7.1µM*,-33,-24%,-11%,?,?
CCc1c(C)nc2ncnn2c1NCCc1ccccc1,28µM*,-35,.,.,3%,?
N=c1c(C(=O)NC2CCCCC2)cc2c(=O)n3ccccc3nc2n1Cc1ccccc1,11µM*,?,.,.,.,.
Cc1ccc([N+](=O)[O-])cc1-c1ccc(/C=C(\C#N)c2[nH]nc(N)c2C#N)o1,?,?,?,10µM*,?,?
N/C(=N\OC(=O)c1ccccc1Cl)c1ccncc1,?,-99*,-10%,-1%,-24%,?
CCCn1c(-c2cccc(F)c2)nc2c1c(=O)[nH]c(=O)n2Cc1ccccc1,4%,-13,-7%,i,?,-23%[46.1 µM]
CCCc1nc(SCC(=O)N2c3ccccc3CC2C)c2c(C)c(C)sc2n1 (stereo not given),?,?,-1%,-2%,?,9.2µM*
SMILES,HCV inhibitor,HCMV antiviral,Vaccinia Venus,VACV mCherry inh,LASV entry inh,Marburg entry inh
COc1cccc(C(=O)C[n+]2cccc3cc(OC)ccc32)c1,12%,24,.,.,.,.
CCCCn1c(-c2ccccc2)cnc1SCC(=O)NCCc1ccc(OC)c(OC)c1,11µM*,14,-26%,-7%,?,?
Cc1sc2nc(C3CC3)nc(SCC(=O)N3CCc4ccccc4C3)c2c1C,?,-20,-14%,-7%,-15%,?
Nc1nnc(/C=C/c2ccccc2Cl)s1,9%,79,-4%,i,?,7.1µM*
C#CCN(C[C@H]1[C@H](OC(=O)NCc2ccco2)[C@H](OC(=O)NCc2ccco2)C[C@H]2C(=O)N(c3ccccc3)C(=O)[C@@H]12)S(=O)(=O)c1ccc(C)cc1,.,7,-7%,i,.,.
CC(C)(C)c1ccc(C(=O)NNc2ncccc2-n2cccc2)cc1,-11%,-60*,.,.,.,.
CNC(=S)N1N=C(c2ccc(C)cc2)CC1c1ccc(OC)cc1 (stereo not given),?,3,?,-13%[1.46 µM],?,-20%
Cc1ccc(C(=O)c2ccccc2C(=O)OCC(=O)Nc2ccc(SC(F)F)cc2)cc1,?,-34,?,?,11µM*,?
Cc1cc(C)c(C)c(OCCOCCN2CCN(C)CC2)c1,4µM*,-1,-10%,-8%,-27%,?
O=C(CCc1ccccc1)NC(c1cccs1)c1cc(Cl)c2cccnc2c1O (stereo not given),1µM*,-102*,?,8.9µM*,2.8µM*,?
COc1ccc(CNC(=O)c2cc3c(=O)n(Cc4ccco4)ccc3nc2C)c(OC)c1,.,?,-3%,-3%,5%[46.1 µM],.
Cn1c(=O)c2c(c3ccccc31)OC(=O)CC2c1cccc(F)c1 (stereo not given),.,12,-11%,-16%,-17%[46.1 µM],-22%[46.1 µM]
O=C(COc1ccccc1)Nc1cccc(S(=O)(=O)N2CCCC2)c1,-26%,-8,-15%,i,?,3%
Cc1cc(C)c(C)c(S(=O)(=O)N2CCNCC2)c1C,-18%,-31,-21%,-26%,-7%,?
CC(=O)c1c(C)[nH]c(C(=O)OCC(=O)Nc2cc(Cl)ccc2[N+](=O)[O-])c1C,10µM*,100,.,.,.,-2%
C=CCC1(CC=C)CCCN1C(=O)c1cc(COc2cncc(Cl)c2)on1,.,5,.,.,.,.
O=C(c1ccc(-c2ccccc2Cl)o1)N1CCN(S(=O)(=O)c2cccs2)CC1,14µM*,37,-29%,-12%,-3%,?
CCNC(=O)O/N=C(\C)c1sc(-c2ccccc2)nc1C,11µM*,63,-15%,-7%,-15%,?
CCOC(=O)c1c(-c2ccccc2)nc2c(C)cccn12,-17%,-21,.,.,1%,20%
CCOc1ccc(C(=O)/C=C/c2cc(OC)c(OC)c(OC)c2)cc1,-27%,-88*,?,?,?,?
N#C/C(=C\c1cccc([N+](=O)[O-])c1)C(=O)NCc1cccnc1,-1%,-9,-4%,-12%,?,3%
C/C(=N\NC1=NCCN1)c1ccc(N)c([N+](=O)[O-])c1,?,24,-2%,-10%,?,?
CCC[C@H]1[C@@H](NS(=O)(=O)c2ccc([N+](=O)[O-])cc2)CC[C@@]23CCCN2C(=O)CCC[C@@H]13,.,-7,.,.,.,.
O=C(Nc1cccn(Cc2c(Cl)cccc2Cl)c1=O)C1CC1,-9%,?,-3%,i,-19%,8%[46.1 µM]
N=c1n(N)c2ccccc2n1CC(=O)c1ccc(Br)cc1,13µM*,38,-20%,-28%,?,?
Cc1cc(-c2ccnc(-n3ncc(C(=O)NCc4cccnc4)c3C3CC3)n2)c(C)s1,.,.,6%,-12%,.,.
CCCn1c(=O)c2sccc2n2c(CCCC(=O)Nc3ccc(Oc4ccc(Cl)cc4)cc3)nnc12,.,?,-6%[7.34 µM],-11%[7.34 µM],?,-26%[46.1 µM]
COc1ccc(OC)c(NC(=O)CSc2nc(C)cs2)c1,25µM*,32,-10%,0%,1%,-9%
